Experimental data reported in PubChem BioAssay AID1159580 (chemical genetic matrix, 2015).
Several values for one entry are separate records, joined by “and”; a condition that tells them apart may be missing. Identical values can stand only once. In all, about 5,500 compounds went through this assay and about 2,000 (36%) were called active. Roughly 18% stayed inconclusive and do not appear here. Cut-off read from the data, not from the text of the source: active = normalized growth mostly below about 0.91 (no sharp cut-off); inconclusive = no clear call, values can overlap the other calls; inactive = mostly above about 0.92. Some of the results follow.

Assay: chemical genetic growth profiling, strain panel (AID 1159580);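 note: tested at 20 µM; growth read once vehicle control cultures reached saturation at 30 °C; 1 = growth at the plate median or of vehicle wells; lower values mean less growth of the strain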
Settings: S. cerevisiae deletion strains, growth OD

Measured: normalized growth

C#C[C@]1(O)CCC2C3CCC4=C(CCC(=O)C4)C3CC[C@@]21C (some centres undefined)
active: locus YDR137W, strain rgp1, active compounds read low 0.807
inactive: locus YAL021C, strain ccr4, active compounds read low 0.992 | locus YAL026C, strain drs2, active compounds read low 0.942 | locus YAL030W, strain snc1, active compounds read low 0.987 | locus YBL061C, strain skt5, active compounds read low 0.993 | locus YBR009C, strain hhf1, active compounds read low 0.941 | locus YBR021W, strain FUR4, active compounds read low 0.977 | locus YBR023C, strain chs3, active compounds read low 0.986 | locus YBR171W, strain sec66, active compounds read low 0.974 | locus YBR229C, strain ROT2, active compounds read low 1.01 | locus YBR231C, strain swc5, active compounds read low 1 | locus YBR279W, strain paf1, active compounds read low 0.982 | locus YCL011C, strain gbp2, active compounds read low 0.98 | locus YCL016C, strain dcc1, active compounds read low 0.994 | locus YCL029C, strain bik1, active compounds read low 1.01 | locus YCL061C, strain MRC1, active compounds read low 0.971 | locus YCL069W, strain vba3, active compounds read low 0.973 | locus YCR088W, strain abp1, active compounds read low 0.986 | locus YDL005C, strain med2, active compounds read low 0.982 | locus YDL035C, strain GPR1, active compounds read low 0.964 | locus YDL040C, strain nat1, active compounds read low 0.989 | locus YDL074C, strain BRE1, active compounds read low 1.03 | locus YDL101C, strain DUN1, active compounds read low 1 | locus YDL134C, strain PPH21, active compounds read low 0.981 | locus YDL185W, strain tfp1, active compounds read low 1 | locus YDL192W, strain arf1, active compounds read low 1.01 | locus YDR001C, strain nth1, active compounds read low 0.983 | locus YDR069C, strain doa4, active compounds read low 0.97 | locus YDR101C, strain arx1, active compounds read low 0.984 | locus YDR150W, strain NUM1, active compounds read low 1.03 | locus YDR159W, strain sac3, active compounds read low 0.915 | locus YDR162C, strain NBP2, active compounds read low 1.02 | locus YDR195W, strain ref2 1.07 | locus YDR297W, strain sur2, active compounds read low 0.985 | locus YDR318W, strain mcm21, active compounds read low 0.98 | locus YDR334W, strain swr1, active compounds read low 0.996 | locus YDR335W, strain msn5, active compounds read low 0.97 | locus YDR388W, active compounds read low 1 | locus YDR392W, strain spt3, active compounds read low 0.761 | locus YDR502C, strain sam2, active compounds read low 0.985 | locus YEL003W, strain gim4, active compounds read low 0.971 | locus YEL037C, strain rad23, active compounds read low 0.98 | locus YEL061C, strain CIN8 (second series), active compounds read low 0.969 | locus YEL061C, strain CIN8, active compounds read low 1.02 | locus YER015W, strain faa2, active compounds read low 0.994 | locus YER016W, strain bim1, active compounds read low 0.976 | locus YER110C, active compounds read low 1 | locus YER111C, strain swi4, active compounds read low 1 | locus YER155C, strain BEM2 (second series), active compounds read low 0.974 | locus YER155C, strain BEM2, active compounds read low 1.02 | locus YER167W, strain BCK2, active compounds read low 1.01 | locus YFR010W, strain ubp6, active compounds read low 0.98 | locus YGL078C, strain dbp3, active compounds read low 0.995 | locus YGL086W, strain mad1, active compounds read low 0.99 | locus YGL167C, strain pmr1, active compounds read low 0.984 | locus YGL173C, strain kem1, active compounds read low 0.957 | locus YGL227W, strain vid30, active compounds read low 0.98 | locus YGL240W, strain doc1, active compounds read low 0.949 | locus YGL248W, strain PDE1, active compounds read low 1 | locus YGL253W, strain hxk2, active compounds read low 0.962 | locus YGR135W, strain pre9, active compounds read low 0.981 | locus YGR252W, strain gcn5, active compounds read low 0.893 | locus YHR013C, strain ard1, active compounds read low 0.965 | locus YHR027C, strain rpn1, active compounds read low 0.984 | locus YHR030C, strain SLT2, active compounds read low 1.03 and 0.904 | locus YHR079C, strain IRE1 (second series), active compounds read low 0.999 | locus YHR079C, strain IRE1, active compounds read low 0.873 | locus YHR094C, strain hxt1, active compounds read low 0.997 | locus YHR129C, strain ARP1, active compounds read low 1.02 | locus YHR142W, strain chs7, active compounds read low 0.921 | locus YHR200W, strain rpn10, active compounds read low 1 | locus YIL066C, strain RNR3, active compounds read low 1.02 | locus YIL073C, strain SPO22, active compounds read low 0.968 | locus YIL125W, strain kgd1, active compounds read low 1 | locus YIR030C, strain dcg1, active compounds read low 1.02 | locus YJL092W, strain hpr5, active compounds read low 0.986 | locus YJL095W, strain BCK1 (second series), active compounds read low 0.991 | locus YJL095W, strain BCK1, active compounds read low 0.979 and 0.922 | locus YJL115W, strain asf1, active compounds read low 0.975 | locus YJL129C, strain trk1, active compounds read low 0.884 | locus YJL134W, strain LCB3, active compounds read low 1.02 | locus YJL154C, strain vps35, active compounds read low 0.97 | locus YJL164C, strain tpk1, active compounds read low 0.949 | locus YJL166W, strain qcr8, active compounds read low 0.97 | locus YJL168C, strain set2, active compounds read low 1 | locus YJL187C, strain SWE1 (second series), active compounds read low 1.01 | locus YJL187C, strain SWE1, active compounds read low 0.981 | locus YJR043C, strain POL32, active compounds read low 1.02 | locus YJR066W, strain TOR1, active compounds read low 0.886
